# Hits are enriched below; roughly 15% of the tested compounds scored in any of these assays.
# ELG1 repair inh: ELG1-dependent DNA repair inhibition. Potency, µM (highest dose often 46.1 µM), without a hit: at the top dose activity change, negative = inhibition, actives largely listed as inhibitors. AID 504467. HEK293T ELG1-luciferase reporter, luminescence, 16 h; DNA damage induced by 5-fluorouridine. 2.3% of 330,000 active; also: nearly all actives have a fitted effect of over 55% in size
#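 DMSO vehicle served as the neutral condition. Each well held 2,000 cells given 5-fluorouridine plus compound; after 16 hr at 37 °C/5% CO2, ONE-Glo was added and luciferase measured 30 min later.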
# DT40 TDP1 no CPT: qHTS for Inhibitors of human tyrosyl-DNA phosphodiesterase 1 (TDP1): qHTS in cells in absence of CPT | DT40 Tdp1-/- hTDP1 cells, no CPT, ATP luminescence, 48 h | Potency, µM (series often up to 46.2 µM), for the others: at the top dose activity change, negative = growth inhibition, most hits filed as inhibitors | 15% of 420,000 active | AID 686978, 2013; also: nearly all actives have a fitted effect of over 55% in size
#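 Growth of hTDP1-complemented DT40 Tdp1-knockout cells is measured by ATP luminescence after at least 48 hr compound exposure at 37 °C, with DMSO substituting for the 20 nM CPT used in the parallel screen.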
# TDP1 cell CPT: growth inhibition of DT40 Tdp1-/-;hTDP1 cells with camptothecin (screen for TDP1 inhibitors); chicken DT40 Tdp1-/-;hTDP1 cells + 20 nM CPT, ATP luminescence, 48 h; AID 686979; 12% of 420,000 active; Potency, µM (titrated, usually from 46.2 µM), for the others: at the top dose activity change, negative = growth inhibition, actives largely listed as inhibitors; also: nearly all actives have a fitted effect of over 55% in size
#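 Chicken DT40 Tdp1-/- cells stably complemented with human TDP1 were seeded at 400 cells/well in medium containing 20 nM camptothecin, exposed to pin-transferred compounds, and grown at 37 °C for at least 48 hr. Viability was read as ATP luminescence.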
# ALOX12 inh: inhibitors of human 12S-lipoxygenase ALOX12 | P18054 | purified 12hLO, xylenol orange hydroperoxide absorbance | Potency, µM (top dose mostly 108 µM), inactives show at the top dose activity change, negative = inhibition, actives largely listed as inhibitors | 1.1% of 580,000 active
# Target sequence (P18054 whole entry, looked up): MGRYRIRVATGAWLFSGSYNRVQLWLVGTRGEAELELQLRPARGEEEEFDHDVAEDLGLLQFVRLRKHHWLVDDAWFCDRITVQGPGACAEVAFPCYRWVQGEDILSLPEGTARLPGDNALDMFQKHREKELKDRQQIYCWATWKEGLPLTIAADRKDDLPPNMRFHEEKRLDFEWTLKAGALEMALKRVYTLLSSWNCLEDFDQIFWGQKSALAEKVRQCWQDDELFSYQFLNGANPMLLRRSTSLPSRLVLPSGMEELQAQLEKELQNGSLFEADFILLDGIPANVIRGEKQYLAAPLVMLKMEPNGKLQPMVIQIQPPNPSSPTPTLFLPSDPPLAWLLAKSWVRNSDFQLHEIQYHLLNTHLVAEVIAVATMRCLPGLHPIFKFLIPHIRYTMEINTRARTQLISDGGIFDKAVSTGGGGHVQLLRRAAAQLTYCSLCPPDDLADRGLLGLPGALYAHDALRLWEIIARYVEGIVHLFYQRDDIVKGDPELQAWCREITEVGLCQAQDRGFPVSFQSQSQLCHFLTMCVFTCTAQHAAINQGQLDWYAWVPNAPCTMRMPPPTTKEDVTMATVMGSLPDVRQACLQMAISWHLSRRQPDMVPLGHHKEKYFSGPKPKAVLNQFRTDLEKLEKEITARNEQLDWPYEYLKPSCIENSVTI
#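 Purified human 12hLO at 150 nM in 25 mM Hepes, 0.01% Triton X-100, pH 7.0, preincubated 15 min at room temperature with compound. Reaction started with 40 uM arachidonic acid, 30 min at room temperature. Hydroperoxide measured by Fe-xylenol orange, 573/405 nm absorbance ratio.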
# RORg inh: ROR gamma (mouse) transcription inhibition; 5.4% of 310,000 active; P51450; Potency, µM (top dose mostly 53.6 µM), inactives show top-dose activity change, negative = inhibition, most hits filed as inhibitors; Drosophila S2 Gal4-RORgamma UAS-luciferase reporter, 20 h; also: nearly all actives have a fitted effect of over 60% in size
#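 Schneider cells (Drosophila), stable Gal4 DBD–ROR gamma + UAS-luc; 1 hr cmpd preincubation; Cu2+ induction 700 uM final; 20 hr ambient; luminescence.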
# Gal4-VP16 FLuc: counter-screen for ROR gamma inhibitors: Gal4-VP16 reporter. Drosophila S2 Gal4-VP16 UAS-luciferase, luminescence, 20 h. AID 2546. Potency, µM (doses to about 53.6 µM), for the others: at the highest dose activity, negative = inhibition, usual class: inhibitors. 3.5% of 310,000 active;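 also: Gal4-VP16 expression switched on by copper sulfate through the metallothionein promoter; nearly all actives have a fitted effect of over 50% in size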
# * marks the source's active call; other numbers are inactive results; ? = inconclusive; . = no result shown; [ ] = remark or other dose. Calls follow the shape of the dose curve; as a rule, active = well fitted curve in the direction sought with a large enough effect; inconclusive = small, poorly fitted or top-dose-only effect, or another doubt; inactive = no such curve, though single readings can be large; an effect the other way counts as inactive or inconclusive. % is scaled to controls: 0 for no effect and ±100 for the full control effect; potency is read from the fitted curve at half-maximal effect.
SMILES,ELG1 repair inh,DT40 TDP1 no CPT,TDP1 cell CPT,ALOX12 inh,RORg inh,Gal4-VP16 FLuc
CC(=O)NNC(=S)Nc1ccc(C(C)C)cc1,.,.,.,-0.1%,.,.
CC(/C=C/c1ccccc1)=N/O,0.0%,0.0%,4.0%,-14.5%,5.5%,-13.6%
O=C(CN1C(=O)NC(c2ccc(Cl)cc2)C2=C1COC2=O)Nc1cc(F)cc(F)c1 (configuration not stated),.,.,.,11.2µM*,.,.
CC(C)CNC(=O)c1ccc2c(=O)n(CCc3ccccc3)c(SCC#N)nc2c1,.,.,.,27.3%,.,.
COc1ccc2c(c1OC)C(Cc1ccccc1)N1CCc3cc4c(cc3C1=C2)OCO4 (configuration not stated),.,3.76µM*,2.99µM*,.,?,14.1µM*
CCc1ccc(CN(C)C(=O)NC(c2ccc3c(c2)OCCCO3)C(C)C)cc1 (configuration not stated),.,.,.,-11.7%,.,.
CCOc1ccc(C(=O)Nc2nonc2-c2ccccc2)cc1,.,.,.,-45.7%,.,.
Cn1c(SCC(=O)NCc2ccco2)nnc1-c1ccccc1,?,-12.6%,0.1%,48.3%,32.8%,1.1%
COc1ccc(-c2nc3cc(NC(=O)CC(C)C)ccc3o2)cc1OC,.,.,.,30.9%,.,.
COc1ccc(C(CC(=O)Nc2ccccc2OC)n2cccc2)cc1 (configuration not stated),?,10.3µM*,16.4µM*,-12.6%,-1.4%[10 µM],-10.8%
O=C(C1CCN(S(=O)(=O)c2cccs2)CC1)N1CCCCC1,?,0.0%,-2.7%,68.2%,3.0%,-1.0%
Cc1ccc(NC(=O)CCc2c[nH]c3ccccc23)cc1C,.,.,.,-15.7%,.,.
O=c1cc(-c2ccccc2)[nH]c2ccccc12,?,0.92µM*,0.517µM*,0.0%,?,2.9%
COC(=O)c1ccc(CN(c2ccc(OC)cc2)S(=O)(=O)c2ccccc2)cc1,.,13µM*,?,6.8%,.,.
CC(=O)c1cccc(NC(=O)C(C)Sc2ccccc2Cl)c1 (configuration not stated),.,.,.,-25.5%,.,.
Cc1nn2c(c1-c1ccc(Cl)cc1)N=C(c1ccco1)CC2c1ccccc1 (configuration not stated),?,?,14.6µM*,?,-22.2%,2.3%
COc1ccc(COc2cc(-c3cccc(OC)c3)nc3ccc(NC(C)=O)cc23)cc1,?,-18.7%,-18.5%,6.2%,-6.8%,1.5%
Cc1cccc(CN2CCC(CNc3ncnc4onc(-c5ccc(Cl)cc5)c34)CC2)c1,.,?,?,-4.8%,.,.
O=C(CCCn1c(=O)c2cccn2c2ccc(F)cc21)NCc1ccc(Cl)cc1,.,20.6µM*,?,-26.2%,.,.
COc1ccccc1NC(=O)c1ccccc1C(=O)Nc1ccccc1OC,-15.1%,?,?,10.7%,4.4%,-13.1%
N#CCCN(CCC#N)S(=O)(=O)c1ccc(C(=O)Nc2nnc(C3=COCCO3)o2)cc1,2.7%,6.5%,-0.3%,2.3%,-26.5%,-4.5%
COc1cc(NC(=O)N2CCNC2=O)cc(C(=O)Nc2cccc(C(F)(F)F)c2)c1,?,4.11µM*,3.66µM*,-17.7%,0.5%,3.3%
COc1cc2nc(N3CCCCC3)nc(NC3CCN(C)CC3)c2cc1OC,.,7.94µM*,7.94µM*,.,.,.
C=C(C)CN(CC)c1nc(N)c2c(N)nc3c(c2c1C#N)CC(=O)N3C12CC3CC(CC(C3)C1)C2,?,3.26µM*,3.26µM*,?,-15.0%,-8.1%
CCc1ccc2oc(-c3cc(N=Cc4cccc(OC)c4O)ccc3O)nc2c1,?,-25.3%,-29.2%,.,11.2µM*,?
SMILES,ELG1 repair inh,DT40 TDP1 no CPT,TDP1 cell CPT,ALOX12 inh,RORg inh,Gal4-VP16 FLuc
Cn1cccc1/C=N/n1c(-c2ccc(C(C)(C)C)cc2)n[nH]c1=S,?,8.2µM*,8.2µM*,25.1µM*,2.24µM*,?
O=C(CN1CCN(CC(=O)Nc2ccccc2Cc2ccccc2)CC1)Nc1ccccc1Cl,25.9µM*,11.6µM*,10.3µM*,-4.8%,-9.0%,0.5%
COc1ccc(C(=O)OCC(=O)Nc2nnc(-c3ccccc3)o2)cc1,-5.9%,-20.3%,?,15.0%,3.98µM*,5.01µM*
O=C(Nc1ccc(-c2nc3ccc(NC(=O)c4cccs4)cc3[nH]2)cc1)c1cccs1,?,1.64µM*,1.64µM*,?,12.6µM*,?
O=C(Nc1ccccc1)c1cccc(N2C(=O)C3C4C=CC(C4)C3C2=O)c1 (configuration not stated),-6.0%,-28.6%,-22.3%,3.9%,?,3.7%
NC(=O)c1ccc(NC(=O)CSc2nc3ncccc3[nH]2)cc1,.,.,.,-22.2%,.,.
Cc1nn(C)c(C)c1Nc1ccc(N2C(=O)C3C4C=CC(C4)C3C2=O)cc1[N+](=O)[O-] (configuration not stated),?,23.1µM*,?,0.0%,-1.9%,5.2%
CS(=O)(=O)N1CCc2cc(C(=O)Nc3ccc(C(F)(F)F)cc3)ccc21,.,8.2µM*,9.2µM*,-14.9%,.,.
COCCCn1c(=N)c(C(=O)NC2CCCC2)cc2c(=O)n3cccc(C)c3nc21,.,23.1µM*,?,?,.,.
O=C(O)Cc1sc(Nc2cccc3ccccc23)nc1-c1ccc(F)cc1,-11.0%,19.3%,-10.5%,?,34.8%,-12.0%
CS(=O)(=O)Oc1ccc2c(=O)c(-c3ccccc3)coc2c1,.,.,.,-55.2%,.,.
COc1ccc(N(CC(=O)Nc2cccc(OC)c2)S(=O)(=O)c2c(C)nn(C)c2C)cc1,-20.0%,-28.3%,-24.9%,-8.0%,20.4%,1.2%
COc1ccc(/C=C2\Oc3cc(OS(C)(=O)=O)ccc3C2=O)cc1,.,.,.,-18.6%,.,.
CCCCc1nc2sc3c(c2c(=O)[nH]1)CC(C)(C)OC3,.,-10.4%,-15.7%,-3.5%,.,.
COc1ccc(CNC(=O)Cn2cnc3c(NCc4ccccc4)ncnc32)cc1,-19.2%,5.8µM*,10.3µM*,?,.,.
OC(C[n+]1c(Cl)ccc2ccccc21)c1ccccc1 (configuration not stated),.,?,8.91µM*,.,.,.
Cc1ccc(Nc2nc3ccccc3nc2NS(=O)(=O)c2ccccc2)cc1,.,.,.,-9.2%,.,.
CCNC(=S)Nc1ccc(N(c2ccccc2)C(C)C)cc1,19.5%,20.6µM*,25.9µM*,4.1%,-44.1%,-1.9%

# Screening results as filed in PubChem.
